# Reference: the supplement of paper PMC6555819
# Tested on: PXR homodimer (NR concentration 270 nM)
# Test: PBM binding z-score (relative to random genomic background probes); higher = stronger binding; sequences stand for … in GC…GCGATTGACAGCGTAGAATGAAGG
# Procedure, shortened: (§1)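 Each nuclear receptor dimer, without ligand, was incubated for 1 h on custom Agilent 4×180K protein-binding microarrays. Binding was detected with antibodies against each partner (one per run), and scanned fluorescence was regression-normalized. The binding z-scores are referenced to random human genomic background probes.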
row,Sequence,PBM binding z-score
1,TCATCTAGGTAATACAGGTGAAAGTCGGCATCTA,0.512
2,CGTCCAAGGTCAGAAGGTCAGTGAAAGCGACGTG,0.822
3,CATACAGGGTCAGCTAAGCCAGAGTAGGGACGGC,-0.442
4,TATACAGGGTCAGAGGCCAGAGTACGAATGTCGA,0.79
5,GGATCGAGGGCATTCGAGTTGATAGCATGGCGAT,1.17
6,ACTAGTTGGTCAGCTGTGGTCACACACAATTCGG,-0.402
7,TCGAGTAGGTTAGGGGCACTCAGAATGGCGTCGA,-0.021
8,CCTAGAAGGCCAATCTGGGTCACTCAAGGCTTGA,-0.344
9,ACTTACGAGTCAACGAGGTTATAGCACGCGTATA,0.513
10,TAGCCTAGGTCATGGGCTAGTATACCACGCGAAC,-0.606
11,TCTGCTAGGTCAACGATGGTCATCTAATCTGCTA,-0.415
12,TCTATTAGCTGATTAGGGCAACCGAAACAGCGGA,-0.871
13,CTCGAAAGGTGGGTTGAGGTGAGTATACGGATAA,0.754
14,CGTCCAAGGTCATAGGAAGTCAGTGAAGACAGAT,0.915
15,ATCTATAGGTAACAAGTTCAGTGAAAGAGAGGAC,1.68
16,TCGTGTAGATCAAGCAGGTTAAGAAAGCCTGAGT,0.251
17,CCTGGGAGGACAACAGGAGGTCAGAGCTGCCAGA,0.631
18,AGAATGAGGGTATACGTAGATCAGGGAAGAAAGT,0.655
19,AATACAGGGTCACTAGGCTAGAGTAGGTACGAAT,0.638
20,TCGAGTAGGTTACTAATGGGGCATTCAGCTTTCT,-0.441

row,Sequence,PBM binding z-score
1,GTACCAACGTGAATAGGTCGTTGATGAGTAGGCG,-0.401
2,CCTACTGGGCCATCAGGTTATTGATATCAACGTT,-0.0218
3,ATCTCTAGGTAAGACTCAGTTCATTGAAGAACGC,4.35
4,CCTTACGGGTGAAGGTTATAGCACGGGTGGTACG,-0.0716
5,ACCTCTAGGTAAAAGTTCAGTGAATCCCGAGGAT,1.16
6,CGTCAAAGTTCAACTAAGGTGACGTAAAGCACGC,4.65
7,CATACTGGGCCATCAGGTCATTGATATCAACGTT,0.876
8,CCGACTGGGGCATAAGGTTACAATAAGCCAGCCC,-0.291
9,CGAACTAGGTCAGAACAGGACAGTGCAGGATGAT,0.225
10,CAAACTTGGTCAAAGGTCAAAGTCGAGCCAACCA,1.58
11,TCATATAGGCAAATGCTAGGTGAAAGTCCGATCT,0.108
12,ATCTCTATGTAAAGATAGTTCAGTGAATGCAAAT,0.457
13,GTACCAAGGAGAATAGGTCGTTGATGAGTAGGCG,-0.146
14,TATACAGGGCCAAAGGCCAGAGTACGAATGTCGA,-0.0965
15,GCTGCTAGGTCAGGTTGCTCAGCTAACGGGTACG,-0.858
16,AGTCAAAGTTCAGGGCGAGGTAACGTAAAGCACG,1.1
17,ACCTACGGGTCAACGAGGTTATAGCACGCGTATA,3.27
18,TCTGCTAAGTCAGTTGGTCAGCTAACGAGCTGCC,-0.707
19,TATCCTAGGTCATGGGCCAGTATACCACGCGAAC,0.762

# Tested on: RARa:RXR (NR concentration 270 nM, RXRa partner concentration 90 nM)
# Test: as above
# Procedure, shortened: as §1
row,Sequence,PBM binding z-score
1,TCATCTAGGTAATACAGGTGAAAGTCGGCATCTA,0.694
2,CGTCCAAGGTCAGAAGGTCAGTGAAAGCGACGTG,5.89
3,CATACAGGGTCAGCTAAGCCAGAGTAGGGACGGC,3.02
4,TATACAGGGTCAGAGGCCAGAGTACGAATGTCGA,3.74
5,GGATCGAGGGCATTCGAGTTGATAGCATGGCGAT,1.16
6,ACTAGTTGGTCAGCTGTGGTCACACACAATTCGG,0.442
7,TCGAGTAGGTTAGGGGCACTCAGAATGGCGTCGA,0.491
8,CCTAGAAGGCCAATCTGGGTCACTCAAGGCTTGA,2.12
9,ACTTACGAGTCAACGAGGTTATAGCACGCGTATA,1.68
10,TAGCCTAGGTCATGGGCTAGTATACCACGCGAAC,2.74
11,TCTGCTAGGTCAACGATGGTCATCTAATCTGCTA,2.56
12,TCTATTAGCTGATTAGGGCAACCGAAACAGCGGA,0.252
13,CTCGAAAGGTGGGTTGAGGTGAGTATACGGATAA,1.22
14,CGTCCAAGGTCATAGGAAGTCAGTGAAGACAGAT,4.28
15,ATCTATAGGTAACAAGTTCAGTGAAAGAGAGGAC,1.74
16,TCGTGTAGATCAAGCAGGTTAAGAAAGCCTGAGT,0.318
17,CCTGGGAGGACAACAGGAGGTCAGAGCTGCCAGA,2.3
18,AGAATGAGGGTATACGTAGATCAGGGAAGAAAGT,0.0305
19,AATACAGGGTCACTAGGCTAGAGTAGGTACGAAT,3.99
20,TCGAGTAGGTTACTAATGGGGCATTCAGCTTTCT,0.224

row,Sequence,PBM binding z-score
1,GTACCAACGTGAATAGGTCGTTGATGAGTAGGCG,0.105
2,CCTACTGGGCCATCAGGTTATTGATATCAACGTT,-0.124
3,ATCTCTAGGTAAGACTCAGTTCATTGAAGAACGC,1.04
4,CCTTACGGGTGAAGGTTATAGCACGGGTGGTACG,0.732
5,ACCTCTAGGTAAAAGTTCAGTGAATCCCGAGGAT,1.11
6,CGTCAAAGTTCAACTAAGGTGACGTAAAGCACGC,4.4
7,CATACTGGGCCATCAGGTCATTGATATCAACGTT,2.16
8,CCGACTGGGGCATAAGGTTACAATAAGCCAGCCC,1.17
9,CGAACTAGGTCAGAACAGGACAGTGCAGGATGAT,0.999
10,CAAACTTGGTCAAAGGTCAAAGTCGAGCCAACCA,7.69
11,TCATATAGGCAAATGCTAGGTGAAAGTCCGATCT,0.528
12,ATCTCTATGTAAAGATAGTTCAGTGAATGCAAAT,0.433
13,GTACCAAGGAGAATAGGTCGTTGATGAGTAGGCG,0.0615
14,TATACAGGGCCAAAGGCCAGAGTACGAATGTCGA,0.479
15,GCTGCTAGGTCAGGTTGCTCAGCTAACGGGTACG,0.655
16,AGTCAAAGTTCAGGGCGAGGTAACGTAAAGCACG,2.93
17,ACCTACGGGTCAACGAGGTTATAGCACGCGTATA,5.3
18,TCTGCTAAGTCAGTTGGTCAGCTAACGAGCTGCC,-0.273
19,TATCCTAGGTCATGGGCCAGTATACCACGCGAAC,2.93
